High-throughput results (PubChem BioAssay)
The list is not random: actives were taken first. Their share in the collection is about 2.2%.
uPA surface inh = inhibitors of cell surface uPA generation; cell surface uPA generation assay, qHTS; Potency, µM (top dose mostly 38.3 µM), actives largely listed as inhibitors; actives 0.31% (n = 330,000); AID 540303; active = well fitted inhibition curve with a large enough effect; inconclusive = small, poorly fitted or top-dose-only effect; inactive = no such curve, though single readings can be large or run the other way; tested in mouse RAW 264.7 cells; note: nearly all actives have a fitted effect of over 55% in size
GLP-1R inv ag = inverse agonists of human GLP-1 receptor | P43220 | HEK293 GLP-1R CRE-luciferase, luminescence, 24 h; GLP-1R form is constitutively active | Potency, µM (series often up to 38.3 µM), most hits filed as inhibitors | actives 1.6% (n = 410,000) | AID 624417; note: nearly all actives have a fitted effect of over 55% in size
Target sequence (P43220 whole entry, looked up): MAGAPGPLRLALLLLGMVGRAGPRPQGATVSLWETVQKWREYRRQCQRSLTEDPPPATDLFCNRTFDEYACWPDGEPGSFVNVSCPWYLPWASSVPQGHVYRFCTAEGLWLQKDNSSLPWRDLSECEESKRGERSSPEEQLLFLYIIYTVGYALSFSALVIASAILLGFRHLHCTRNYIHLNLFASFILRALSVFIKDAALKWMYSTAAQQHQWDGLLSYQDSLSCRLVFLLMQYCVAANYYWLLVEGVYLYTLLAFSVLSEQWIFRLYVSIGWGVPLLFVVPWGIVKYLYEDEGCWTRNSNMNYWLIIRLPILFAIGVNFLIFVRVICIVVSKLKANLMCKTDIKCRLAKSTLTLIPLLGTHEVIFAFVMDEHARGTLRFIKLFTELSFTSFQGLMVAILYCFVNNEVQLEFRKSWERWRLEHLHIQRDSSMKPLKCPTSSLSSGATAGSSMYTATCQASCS
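HEK293 cells stably co-expressing constitutively active GLP-1R and a cAMP-responsive luciferase reporter were seeded in DMEM with 10% Nu serum, given compounds after 12 h, and incubated 24 h at 37 deg C. Luminescence was then read.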
CCT chaperon mod = cytosolic chaperonin activity modulation; purified chaperonin ATPase assay, HTRF ADP detection, 30 min; actives 0.3% (n = 360,000); activity change, % (test concentration not listed), hits read low; in the data active = activity change below about -30%
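ATPase activity: ADP formed was measured by HTRF Transcreener (665/615 nm ratio) after 30 min at 37 deg C with 10 uM ATP. Compounds screened at one 76 uM concentration against 40 or 20 nM TRiC in Tris pH 7.4/KCl/MgCl2/DTT buffer.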
GLP1R cytotox = cytotoxic in the GLP-1 receptor inverse agonist counter-screen | HEK293 cAMP-luciferase reporter cells, luminescence, 24 h | Potency, µM (doses to about 38.3 µM), actives largely listed as inhibitors | actives 0.13% (n = 410,000) | AID 624418;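 note: loss of luciferase light is scored as toxicity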
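Cells in DMEM/10% Nu serum/1% pen-strep, 1536-well format. Pre-incubated 12 h, dosed with 23 nL compound, incubated a further 24 h. Luciferase detection, 12 min at room temp, luminescence.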
Mm-Cpn inhibitor = M. maripaludis TRiC chaperonin inhibition; purified Mm-Cpn ATPase, ADP Transcreener TR-FRET; Potency, µM (top dose mostly 76.9 µM), usual class: inhibitors; actives 0.031% (n = 330,000); AID 504842; note: nearly all actives have a fitted effect of over 80% in size
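Purified archaeal Mm-CPN (25nM final) preincubated 10 min at 37degC with compound, then 10uM ATP for 30 min at 37degC; ADP measured by HTRF Transcreener TR-FRET; buffer 30 mM TRIS pH 7.4, 100mM KCl, 5mM MgCl2, 1mM DTT.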
GLP1R ag = agonists of human GLP-1 receptor; P43220; HEK293 GLP-1R CRE-luciferase, luminescence, 4-6 h; cells express a hypersensitive GLP-1R form; Potency, µM (top dose mostly 45.6 µM), most hits filed as activators; actives 0.007% (n = 380,000)
Numbers stand for hits; n = inactive; u = inconclusive; x = no result shown. Unless noted, calls come from the whole dose curve; as a rule, active = well fitted curve in the direction sought with a large enough effect; inconclusive = small, poorly fitted or top-dose-only effect, or another doubt; inactive = no such curve, though single readings can be large; an effect the other way counts as inactive or inconclusive.

SMILES	uPA surface inh	GLP-1R inv ag	CCT chaperon mod	GLP1R cytotox	Mm-Cpn inhibitor	GLP1R ag
CCOCCCNC(=O)c1cn(CC)c2ccc(S(=O)(=O)N3CCCC3)cc2c1=O	n	n	-51.8	n	n	n
CCc1cccc(NC(=O)c2ccc3c(c2)c(C)c(C)n3Cc2ccc(F)cc2)c1	x	10µM	x	n	x	x
O=S1(=O)c2ccc(Br)cc2N2CC[C@H](C2)N1Cc1ccc(Cl)cc1	3.2µM	u	n	n	x	n
Cc1cc(C)cc(-n2c(C)nc3cc(C(=O)NCc4ccccc4Cl)ccc32)c1	x	11µM	x	u	x	x
CCOc1ccc(/C=C(\C#N)C(=O)Nc2cccnc2)cc1	n	n	-62.7	n	n	n
O=C(COC(=O)Cn1cnc2ccccc21)Nc1ccc2c(c1)C(=O)c1ccccc1C2=O	11.2µM	n	n	n	n	n
COc1ccc(/C(C)=N/NC(=S)NCc2ccco2)cc1	n	11.2µM	n	u	n	n
N#CCc1ccc(OCCCN2CCC(C(O)(c3ccccc3)c3ccccc3)CC2)cc1	x	u	n	u	x	n
O=[N+]([O-])c1cc(C(F)(F)F)ccc1NCCc1c[nH]c2ccccc12	n	u	n	10µM	n	n
COc1cc(NC(=O)C2=CC(c3ccc(F)cc3)=NS(=O)(=O)N2C)cc(OC)c1OC	x	n	x	n	x	x
CCCCCCN1C[C@H](n2cc(COC(=O)c3ccccc3)nn2)[C@@H](O)C[C@@H]1c1ccccc1	x	u	n	n	x	n
O=C(Nc1ccccc1C(=O)NC(Cc1ccccc1)C(=O)O)c1ccco1 (centres undefined)	n	n	n	n	n	n
Cc1ccc2ccc3cc(C(=O)N4CCN(c5ccccc5)CC4)nc3c2[nH]1	x	u	x	n	x	n
Fc1ccccc1/C=C/c1ccc2ccccc2n1	11µM	u	n	n	n	n
CSc1nsc(SC)c1C(=O)NC(=O)Nc1cccnc1	n	n	-42	n	n	n
Cc1ccc(Cl)cc1-n1ncc2c(NCCC3=CCCCC3)ncnc21	x	8.9µM	x	n	x	x
Cc1ccc(C(c2ccc(C)o2)c2cccc([N+](=O)[O-])c2O)o1	n	u	n	n	n	n
Cc1ccc(-n2nc3c(=O)n(CC(=O)NCCC4=CCCCC4)nc(C)c3c2C)cc1	n	n	-77.6	n	n	n
Cc1cccc(NC(=O)c2oc3ccc(S(=O)(=O)N(C)C4CCCCC4)cc3c2C)c1C	x	n	x	n	x	x
Cc1ccccc1C(=O)n1nc(-c2ccco2)nc1NCc1cccs1	x	n	x	n	x	x
Cc1nnc(N2CCN(C(=O)Nc3cc(F)ccc3F)CC2)c2nn(-c3ccc(Cl)cc3)c(C)c12	x	n	x	n	x	x
Fc1ccc2c(c1)-c1nc(-c3ccccc3)cc(-c3ccccc3)c1CO2	x	n	x	n	x	n
Cc1ccc(-c2nnc(SCC(=O)NC(C)(C)C)nc2-c2ccc(C)cc2)cc1	x	11µM	x	n	x	x
CC(OCCN1CCCC1)(c1ccc(F)cc1)c1ccc(F)cc1	n	10µM	n	u	n	n
CCCc1cc(=O)[nH]c2nnc(SCC)n12	x	n	x	n	x	x
SMILES	uPA surface inh	GLP-1R inv ag	CCT chaperon mod	GLP1R cytotox	Mm-Cpn inhibitor	GLP1R ag
COC(=O)c1cccc(C23CC4(C2)[C@H](CN(C)[C@@H]4c2ccccc2)C3c2ccccc2)c1 (some centres undefined)	n	8.9µM	n	n	n	n
O=c1c2oc3ccccc3c2n(Cc2ccccc2Cl)c(=O)n1Cc1ccc2c(c1)OCO2	x	n	x	n	x	x
OCc1ccnc2c(O)cccc12	n	8.9µM	n	u	n	n
COc1ccc(CNC(=O)Cc2c(C)c3cc4c(C)coc4c(C)c3oc2=O)cc1	x	n	x	n	x	x
Cc1ccc(C)c(NC(=O)CCc2c(C)nn(-c3ccc(N4CCCC4)nn3)c2C)c1	x	n	x	n	x	x
Fc1ccc(OCCOCCN2CCCC2)cc1	n	n	n	n	x	n
Cc1cc2c(cc1NS(=O)(=O)c1cccc(C#N)c1)n(C)c(=O)c(=O)n2C	x	n	x	n	x	x
Cc1cccc(S(=O)(=O)Nc2cc(Cl)ccc2N2CCOCC2)c1	n	10µM	n	n	n	n
O=C1c2ccccc2S(=O)(=O)c2cc(N3CCOCC3)ccc21	2.5µM	n	n	n	x	n
O=C(OCC#CCSc1nnc(-c2cccc3ccccc23)s1)c1cccs1	x	x	x	x	n	x
O=C(Nc1ccc(OCC(F)(F)C(F)F)c(C(F)(F)F)c1)c1ccc(Cl)cc1	n	3.5µM	n	n	x	n
CCOc1ccc(-c2[nH]ncc2Oc2ccccc2OCC)c(O)c1	n	u	-73.5	u	n	n
CCCCN(C)CCCNC(=O)c1cn(C)c2ccc(S(=O)(=O)N(C)C3CCCCC3)cc2c1=O	n	n	-54.0	n	n	n
COCCCNCCCCSc1ccc(Cl)cc1	n	11µM	n	n	n	n
S=C(c1cn(CCOc2ccccc2)c2ccccc12)N1CCCC1	n	u	n	n	n	n
COc1cc(/C=C2\Oc3cc(O)ccc3C2=O)ccc1O	6.31µM	n	n	n	n	n
COc1ccc(Cl)cc1NC(=O)c1ccc2nc(Cc3ccccc3)oc2c1	x	u	x	n	x	x
CC(C)N(C(=O)CSc1nc2ccccc2n1Cc1ccc(F)cc1)C(C)C	n	2.8µM	n	u	n	n
CCc1cccc(CC)c1NC(=S)NCCc1ccc(O)c(O)c1	u	u	n	n	n	n
COc1ccc(N2CCN(Cc3nc(Cc4cccc(F)c4)no3)C(C)C2)cc1 (centres undefined)	n	5.6µM	n	n	n	n
COc1ccc(OC)c(C(c2nnnn2C2CCCC2)N2CCN(c3ccc(F)cc3)CC2)c1 (centres undefined)	n	u	n	n	n	n
O=S(=O)(Nc1cc(C(F)(F)F)ccc1N1CCOCC1)c1ccccc1	n	n	n	n	n	n
COc1ccc2c(c1)c1c(c(=O)n(Cc3ccccc3)c(=O)n1Cc1ccccc1)n2C	x	n	x	n	x	n
COc1cc(C=O)ccc1OS(=O)(=O)c1ccccc1[N+](=O)[O-]	n	n	-42	n	n	n
CCOc1ccc(CCNC(=O)CCCc2nnc3n(CCCOC)c(=O)c4sccc4n23)cc1	x	n	x	n	x	x
